Each structure is given as a SMILES string. This is part of a sample that, as a whole, favours compounds with a hit. Of some 83,000 tested, about 20% had one in any assay.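 Activity criterion: percent growth below 10, measured after cells in 96-well plates were exposed to a single compound concentration for 48 hours.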 Activity calls are given as the source filed them.

The experiment concerns RPMI-8226 leukemia. The experiment is described as follows: NCI-60 one-dose screen, 48 h (100 = growth as untreated, 0 = no growth, -100 = all killed). Particulars: 10 µM unless noted. Here is the method:
Growth inhibition of the RPMI-8226 human tumor cell line is measured as a screen for anti-cancer activity. Cells are grown in 96 well plates and exposed to the test compound for 48 hours. Compounds are tested at a single concentration, which is 10^-5 M for most compounds. The reported endpoint is percent growth (GI% or GIPRCNT), where numbers from 0 - 100% represent growth inhibition, and numbers from -100% - 0 represent cell death. For example, a value of 40 represents 60% growth inhibition. A value of 0 means no net growth occurred over the course of the experiment. A value of -40 indicates 40% of cells at the beginning of the experiment died by the end of the experiment. A value of -100 means all cells are dead at the end of the experiment.
NCI-60 Human Tumor Cell Lines Screen was performed using the standard one-dose NCI protocol, which is described in more detail at https://dtp.cancer.gov/discovery_development/nci-60/default.htm.
Compounds with GIPRCNT values below 10 were considered active. Activity score was based on GIPRCNT using the following formula: […]
Score is 0 for GIPRCNT values of 100 or above, 50 for GIPRCNT values of 0, and 100 for GIPRCNT values of -100.
For the compound `C=C1C(=O)O[C@H]2[C@H](O)[C@@H](C)CCC/C(C)=C/CC[C@@]3(C)O[C@@H]3C[C@@H]12`, the growth is 99.8% (inactive).
On to `COc1ccc(S(=O)(=O)Nc2cc(/C=C\c3cc(OC)c(OC)c(OC)c3)cc(OC)c2OC)cc1OC`, for which the growth is 25.3% (inactive).
With `CC1CCN(C(=O)CSc2nc3sc4c(c3c(=O)[nH]2)CCCC4)CC1`, the growth was 82.4% (inactive).
For the compound `O=C(CNc1ccc(Cl)cc1)Nc1ccc(-c2nc3ccccc3s2)cc1`, the growth is 46% (inactive).
For `COc1cccc(-n2cc(-c3nc(Cl)c4ccccc4n3)nn2)c1` the value was 97.7% (inactive); for `COc1ccc(/C=C/C(=O)c2ccc(B(O)O)cc2)cc1O`, 6.12% (active).
For `O=C(CN1CCOCC1)Nc1ccc(-c2nc3ccccc3s2)cc1`, the growth is 94% (inactive).
As to `CC1=NN2C(=NC3=C(CCC/C3=C\c3ccc(Cl)cc3)C2c2ccc(Cl)cc2)S1` (stereo not given), the growth is -18.4% (active).
For `COc1ccc(/C=c2\sc3n(c2=O)C2C(NN=3)N(C)C(=O)N2C)cc1` (stereo not given) the value was 20.3% (inactive); for `CN(C)c1ccc(/C=C\N=Nc2ccc(Br)cc2)cc1`, 50.2% (inactive); for `CCC#CC[C@H]1C/C=C2/C(=O)C=C[C@@H]2C/C=C\CCCC(=O)O1`, 4.15% (active).
`COc1ccc2c(c1)C(=O)/C(=C/c1ccc(O)cc1)O2`: the growth was 35.1% (inactive).
Turning to `CC(=O)Nc1ccc(S(=O)(=O)N2C(=O)CCC2C(=O)Nc2ccccc2)cc1` (stereo not given), the growth is 26.7% (inactive).
For `CCCCC(N)(C(=O)O)C1CCCC1` (stereo not given), the growth was 111% (inactive).
In the case of `CCOC(=O)/C=C\C(=O)NC(N)=O`, the growth was 98.5% (inactive).
Take `COc1ccc(C(=O)c2cc(OC)c(OC)c(OC)c2)cc1/C=C/C(=O)c1ccc2c(c1)OCO2`: the growth is -3.8% (active).
Turning to `CC(=O)c1cc(C(=O)c2ccc3c(c2)Sc2ccccc2N3)c2cc(C)ccn12`, the growth is 12.3% (inactive).
For the compound `COc1cc(C2CC(c3c(C)[n+]([O-])c4ccccc4[n+]3[O-])=NN2)cc(OC)c1OC` (stereo not given), the growth is 102% (inactive).
For `COc1cc(NCCCN=C(N)NC(N)=NC(C)C)c2ncccc2c1` the value was 52.5% (inactive); for `O=C1CCCCN1CCCCC#Cc1ccccc1C#Cc1ccc([N+](=O)[O-])cc1`, 2.47% (active); for `O=c1[nH]c(CN2CCN(c3ccccc3F)CC2)nc2sc3c(c12)CCC3`, 107% (inactive).
As for `Cc1cc(C(=O)O)c(N)c(C)n1`, the growth was 103% (inactive).
`O=C1CCCCC=C1C[N+](=O)[O-]`: the growth was 60.6% (inactive).
Regarding `C=C1C(=O)O[C@H]2[C@H]1CC/C(Cn1cc(-c3ccsc3)nn1)=C\CC[C@@]1(C)O[C@@H]21`, the growth is -43.2% (active).
With `CC(=O)C1CCC(C)=CC1=O` (stereo not given), the growth was 100% (inactive).
The value for `Cn1c(-c2nonc2NC(=O)c2ccc(F)cc2)nc2ccccc21` was 106% (inactive).
For `N#CC1=C(N)n2nc(-c3ccncc3)nc2NC1c1cccc2ccccc12` (stereo not given), the growth is 74.9% (inactive).
As to `Nc1c(C(=O)Nc2cccc(Cl)c2Cl)sc2nc3c(cc12)C(=O)CCC3`, the growth was 102% (inactive).
`COc1cc(Cn2c(SCC(=O)Nc3ccc(Cl)cc3)nc3ccccc3c2=O)cc(OC)c1OC`: the growth was 28.6% (inactive).
For `O=S(=O)(O)CCl` the value was 98.7% (inactive).
As to `COc1ccc(/C=C\c2cc(OC)c(OC)c(OC)c2)c(NS(=O)(=O)c2ccc(C(C)(C)C)cc2)c1O`, the growth was 27.9% (inactive).
With `COc1cccc(-c2nc3sccn3c2-c2ccnc(NCCNS(=O)(=O)c3ccccc3)n2)c1`, the growth was 49.5% (inactive).
Consider `C=C1C(=O)O[C@H]2[C@H]1CC/C(COC(=O)NCCc1ccc(Br)cc1)=C\CC[C@@]1(C)O[C@@H]21`, for which the growth is 2.82% (active).
For `NC(=O)c1c(NC(=O)c2ccc3c(c2)OCO3)sc2c1CCC(=O)C2` the value was -34.9% (active); for `Cc1ccc2nc(-c3c(CCCO)noc3N)[nH]c(=O)c2c1`, 90.4% (inactive).
For the compound `COc1ncc(-c2ccc3ncnc(Nc4cccc(Cl)c4)c3c2)cc1N(S(C)(=O)=O)S(C)(=O)=O`, the growth is 55.8% (inactive).
As for `COc1cccc(NC(=O)Cn2cc3c(=O)oc4ccccc4c3n2)c1`, the growth was 97.9% (inactive).
For `C/C1=C\CCC2(C)OC2CC2CCC(C)(O)C(CC1)C2(C)C` (stereo not given), the growth is 111% (inactive).
In the case of `COc1ccc(/C=N/NC(=O)Cn2c(Cc3cccc4ccccc34)nc3ccccc32)cc1`, the growth is 88.3% (inactive).
In the case of `Cc1ccc(OCCn2c(C)nn(-c3ccc(Cl)cc3)c2=O)cc1`, the growth was 97.1% (inactive).

The values above are taken from PubChem BioAssay (NCI).
